High-throughput results from PubChem BioAssay.
The list is not random: actives were taken first. Their share in the collection is about 6.6%.
MCF10A rerep: A quantitative high throughput screen for small molecules that induce DNA re-replication in MCF 10a normal breast cells; MCF 10A DNA re-replication, Hoechst nuclear intensity, 48 h; Potency, µM (highest dose often 46.1 µM), for inactives: top-dose activity, positive = re-replication, usual class: activators; 350,000 tested, 2.9% active; AID 624296, 2012; also: % of control where 0% means no effect; nearly all actives have a fitted effect of over 50% in size
SW480 rerep: A quantitative high throughput screen for small molecules that induce DNA re-replication in SW480 colon adenocarcinoma cells | Potency, µM (titrated, usually from 46.1 µM), inactives show top-dose re-replication activation, usual class: activators | AID 624297, 2012 | SW480 DNA re-replication, Hoechst DNA content imaging, 48 h | 340,000 tested, 1.8% active; also: % of control where 0% means no effect; nearly all actives have a fitted effect of over 55% in size
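Hoechst fluorescence of nuclei (405 nm excitation, 500-530 nm emission) measured by plate-scanning imager after 48 hr compound exposure at 37 C; re-replication scored as increased number of nuclei with elevated intensity.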
TSG101-PTAP inh: qHTS Assay for Iinhibitors of HIV-1 Budding by Blocking the Interaction of PTAP/TSG101 | Tumor susceptibility gene 101 protein (Homo sapiens), Q99816 | Fluorescence polarization, FITC-PTAP peptide / Tsg101 binding | Potency, µM (titrated, usually from 115 µM), for inactives: at the top dose activity change, negative = inhibition, hits mostly inhibitors | 340,000 tested, under 10 active | AID 493005, 2010; active = well fitted inhibition curve with a large enough effect in the main read-out, with a control signal flat, not every such curve was filed as active; inconclusive = small, poorly fitted or top-dose-only effect, or effect the other way, or a change in a side signal; inactive = no such curve, though single readings can be large or run the other way; also: % of control where 0% means no effect
Target sequence (Q99816 whole entry, looked up): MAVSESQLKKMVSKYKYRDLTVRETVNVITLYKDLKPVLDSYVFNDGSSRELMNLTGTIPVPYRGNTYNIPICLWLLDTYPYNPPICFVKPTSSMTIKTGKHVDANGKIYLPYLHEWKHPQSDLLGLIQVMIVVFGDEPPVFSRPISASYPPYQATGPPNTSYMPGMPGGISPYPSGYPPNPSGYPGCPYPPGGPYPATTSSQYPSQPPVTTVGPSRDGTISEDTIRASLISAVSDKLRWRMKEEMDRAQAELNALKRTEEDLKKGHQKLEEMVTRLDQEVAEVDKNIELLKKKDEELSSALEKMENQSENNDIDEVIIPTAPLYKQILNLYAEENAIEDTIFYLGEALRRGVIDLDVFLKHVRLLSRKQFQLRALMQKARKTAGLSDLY
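Fluorescence anisotropy tracks displacement of a FITC-tagged PTAP peptide (50 nM) from the Tsg101 binding domain (10 uM), following a 20 min room-temperature incubation at pH 7.5.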
KB-V1 MDR tox: qHTS assay for MDR1-selective chemotherapeutics: Primary screen using the drug-selected MDR subline cells KB-V1. Potency, µM (titrated, usually from 46.1 µM), hits mostly cytotoxic. AID 1347076, 2019. 400,000 tested, 3.4% active. KB-V1 MDR cells viability, CellTiter-Glo, 72 h; also: % is scaled to controls: 0 for no effect and ±100 for the full control effect; nearly all actives have a fitted effect of over 60% in size
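Following 72 h at 37 degrees C with compound, KB-V1 cell viability was read by CellTiter-Glo luminescence, medium being phenol-red-free DMEM plus 10% FBS; concentration-response parameters came from normalized, curve-fitted qHTS data.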
KB-3-1 tox: qHTS assay for MDR1-selective chemotherapeutics: Primary screen using the parental adenocarcinoma cell KB-3-1. KB-3-1 viability, CellTiter-Glo ATP luminescence, 72 h. Potency, µM (highest dose often 46.1 µM), actives largely listed as cytotoxic. 400,000 tested, 1.4% active. AID 1347075, 2019; also: % is scaled to controls: 0 for no effect and ±100 for the full control effect; nearly all actives have a fitted effect of over 60% in size
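72 h, 37 °C compound treatment of KB-3-1 parental cells; CellTiter-Glo added, 10 min, luminescence read. Data corrected against DMSO-only plates and normalized before curve fitting.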
RGS4 inhibitor: Inhibitors of Regulator of G Protein Signaling (RGS) 4: qHTS. Transcreener GDP fluorescence polarization, RGS4-accelerated GTP hydrolysis. Regulator of G-protein signaling 4 (Homo sapiens), P49798. Potency, µM (titrated, usually from 114 µM), inactives show at the top dose activity change, negative = inhibition, hits mostly inhibitors. 390,000 tested, 0.039% active. AID 504845, 2011; also: % is scaled to controls: 0 for no effect and ±100 for the full control effect; nearly all actives have a fitted effect of over 75% in size
Target sequence (P49798 whole entry, looked up): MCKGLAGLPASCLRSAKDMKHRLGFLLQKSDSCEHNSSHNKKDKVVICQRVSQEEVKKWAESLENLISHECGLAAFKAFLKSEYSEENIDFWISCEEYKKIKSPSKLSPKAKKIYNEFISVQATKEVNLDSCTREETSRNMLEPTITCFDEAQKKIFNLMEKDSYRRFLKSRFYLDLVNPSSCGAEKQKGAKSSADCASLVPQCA
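MLSMR compounds (23 nl, pin-transferred) preincubated 10 min at room temperature with a 500nM (2x) first reagent, then RGS4 at 900nM (2x) plus Transcreener GDP mix added; fluorescence polarization (620/688 nm) read before and after 90 min at 30 °C.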
Active calls of the source: *; i = inactive; ? = inconclusive; . = not tested or not shown; [ ] = remark or other dose. Unless noted, calls follow the shape of the dose curve; as a rule, active = well fitted curve in the direction sought with a large enough effect; inconclusive = small, poorly fitted or top-dose-only effect, or another doubt; inactive = no such curve, though single readings can be large; an effect the other way counts as inactive or inconclusive. Potency is read from the fitted curve at half-maximal effect.

SMILES	MCF10A rerep	SW480 rerep	TSG101-PTAP inh	KB-V1 MDR tox	KB-3-1 tox	RGS4 inhibitor
CCn1cc(S(=O)(=O)c2ccc(C)cc2)c(=O)c2cc(F)c(N3CCCCCC3)cc21	.	.	.	?	i	-8.4%
COc1ccccc1/C=N/n1c(N)c(C(=O)NC2CCCCC2)c2nc3ccccc3nc21	10.3µM*	4.11µM*	-3.4%	i	i	19.3%
Cc1ccc(C2CC(c3ccccc3)=NN2C(=S)Nc2ccccc2)o1 (configuration not stated)	5.17µM*	11.6µM*	-0.4%	5.17µM*	5.8µM*	?
CC(C)c1nn2c(=O)cc(COC(=O)c3cccc(NC(=O)c4ccccc4F)c3)nc2s1	.	.	.	.	.	1.0%
CCn1c(CNc2ccc(Cl)cc2)nnc1SCC(=O)OC1CCCCC1	12.6µM*	2.4%	-5.9%	i	i	25.2%
O=[N+]([O-])c1ccccc1-c1ccc(C(=S)N2CCCC2)o1	-22.0%	8.2µM*	0.4%	i	i	?
COC(=O)c1sc(NC(=O)CCCn2nc([N+](=O)[O-])cc2C)c(C(=O)OC)c1C	3.9%	0.3%	-2.1%	0.92µM*	i	23.7%
O=S1(=O)N=C(Oc2ccc(-c3ccccc3)cc2)c2ccccc21	.	.	.	i	i	.
COc1ccc(NC(=O)c2oc3ccccc3c2NC(=O)Cc2coc3cc(C)ccc23)cc1	.	.	.	i	i	24.4%
COC(=O)c1ccc(-c2ccc(F)cc2)nc1C	-5.6%	29.1µM*	1.4%	i	i	-4.2%
C#C[C@]1(OC(C)=O)CCC2C3CCC4=CC(=O)CC[C@@H]4C3CC[C@@]21C (some centres not stated)	10.4%	-2.3%	-2.0%	9.2µM*	?	2.5%
CSCCC(NC(=O)c1ccc(Cl)c([N+](=O)[O-])c1)C(=O)N1CCN(C/C=C/c2ccccc2)CC1 (configuration not stated)	18.4µM*	1.6%	-0.6%	i	i	-23.3%
N#C/C(=C/c1ccc(-c2cc([N+](=O)[O-])ccc2Cl)o1)C(N)=O	?	?	-0.3%	11.6µM*	i	-21.8%
C=Cc1ccc(Cn2c(C)c(CNCCc3ccc(OCC)cc3)c(C(=O)O)c2C)cc1	.	.	.	i	i	-28.2%
c1ccc(-c2nc(-n3ccnc3)nc(-n3ccnc3)n2)cc1	?	8.0%	-3.3%	?	i	-12.6%
Cc1ccc(C(=O)Nc2ncc(Cc3ccc(SC(F)F)cc3)s2)cc1	?	0.731µM*	-3.2%	1.03µM*	?	8.7%
NCCNc1ccc(C(=O)N2c3ccccc3Sc3ccccc32)cc1[N+](=O)[O-]	?	?	-0.1%	20.6µM*	?	6.8%
O=C(COc1ccc([N+](=O)[O-])cc1)N1CCC(c2nc3ccccc3s2)CC1	.	.	.	?	?	-4.5%
Cc1scc(C(=O)N2CCN(S(C)(=O)=O)CC2)c1-c1ccccc1	-4.3%	0.4%	-2.7%	23.1µM*	i	-10.4%
Cc1ccc2c(=O)cc(C(=O)NCc3ccccc3)oc2c1	.	.	.	?	i	-32.3%
O=[N+]([O-])c1ccc(Sc2nccn2Cc2ccccc2)c([N+](=O)[O-])c1	20.6µM*	?	-2.3%	?	i	-17.1%
Cc1cc(C)c(NC2=CC(=O)CC(C)(C)C2)c(C#N)c1	1.2%	0.9%	-5.6%	23.1µM*	i	-15.4%
COc1cc(C(=O)O/N=C2\C=CC(=O)C=C2C)cc(OC)c1OC	22.0%	20.0%	-6.8%	i	i	-21.2%[11.4 µM]
Cn1c(-c2ccccc2)c(/C=N/NC(=O)c2cccnc2)c2ccccc21	?	?	-2.1%	i	?	-25.1%
Cc1cccc(OCc2occc2C(=O)Nc2cccc(-n3cnnn3)c2)c1	0.6%	-0.6%	-2.1%	i	i	-2.8%
SMILES	MCF10A rerep	SW480 rerep	TSG101-PTAP inh	KB-V1 MDR tox	KB-3-1 tox	RGS4 inhibitor
CC1CCc2c(sc3nnn(CC(=O)Nc4ccccc4Cl)c(=O)c23)C1 (configuration not stated)	.	.	.	i	i	-26.9%
O=C(Nc1nnc(-c2ccccc2F)s1)Nc1ccccc1F	1.0%	-1.0%	-4.7%	i	i	24.6%
COc1ccc(CC(=O)Nn2c(-c3ccccc3)nc3ccccc3c2=O)cc1	-0.7%	-10.8%	2.7%	?	i	31.1%
Cc1ccc(C)c(C(=O)c2ccccc2NC(=O)c2ccccn2)c1	7.31µM*	?	1.1%	?	?	-24.0%
CC1CCN(C(=S)c2ccc3c(c2)OCO3)CC1	-8.9%	-10.2%	-6.0%	i	i	6.7%
Cc1cccc(N2CCN(C(=O)C3CCN(c4ncnc5c4nc4n5CCCCC4)CC3)CC2C)c1 (configuration not stated)	14.6µM*	?	-1.0%	?	?	14.4%
COc1ccc(S(=O)(=O)N2Cc3ccccc3CC2C(=O)Nc2nccs2)cc1 (configuration not stated)	1.8%	-9.1%	-4.0%	20.6µM*	i	-32.7%
CCOC(=O)/C(=N/Nc1ccccc1)c1csc(Nc2ccccc2)n1	?	?	-0.4%	?	i	11.2%
O=C(NC1CCCC1)C(c1ccncc1)N(Cc1ccccc1)C(=O)Cc1cccs1 (configuration not stated)	0.5%	-2.7%	1.3%	?	i	11.4%
CN(C)CCC(=O)c1cccc(Br)c1	18.4µM*	?	0.7%	i	i	?
COc1ccc(CN2CCN(C(c3ccc(F)cc3)c3ccc(F)cc3)CC2)c(OC)c1OC	21.1µM*	16.9%	-2.1%	18.4µM*	?	-5.7%
CCOC(=O)c1c(NC(=O)c2ccccc2Cl)sc2c1CCc1ccccc1-2	16.4µM*	-695.2%	-1.0%	?	i	?
OC(CNCc1ccncc1)c1ccccc1 (configuration not stated)	-2.2%	-5.5%	1.6%	i	i	-28.8%
CCC(=O)Nc1cc(-c2nc3cc(C)cc(C)c3o2)ccc1C	.	.	.	i	i	10.2%
COc1ccccc1-c1c(-c2ccc(OCC(=O)NN)cc2O)n[nH]c1C(F)(F)F	?	13.1%	-6.0%	i	i	-6.8%
O=C1c2ccccc2C(=O)c2c1ccc1c(=O)n(C3CCCCC3)[nH]c21	?	?	-5.6%	10.3µM*	?	-20.9%
c1ccc(-c2ccc(-c3csc4ncnc(Sc5nnnn5-c5ccccc5)c34)cc2)cc1	.	.	.	i	i	.
